# Screening results deposited in PubChem BioAssay by National Center for Advancing Translational Sciences (NCATS).
# In the library only some 2.8% were active in any assay of this set; here they are far more common.
# GLS inhibitor: qHTS for Inhibitors of Glutaminase (GLS) | hit rate 0.21% among 410,000 | Potency, µM (top dose mostly 45.5 µM), for the others: top-dose activity change, negative = inhibition, usual class: inhibitors | Glutaminase kidney isoform, mitochondrial (Homo sapiens), O94925 | GLS enzymatic activity, qHTS titration | AID 624170, 2012; also: potency is read from the fitted curve at half-maximal effect; % is scaled to controls: 0 for no effect and ±100 for the full control effect
#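 hKGA; 45 mM KH2PO4 pH 8.2 + 0.02% Tween-20; cpd via pin tool; 1 mM Gln soln; GluOx/HRP/Amplex Red; RT 30 min; fluor. t0 & final.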
# KCNH2 3.1 block: qHTS for Inhibitors of KCHN2 3.1: Mutant qHTS | U2OS KCNH2 3.1, thallium flux FluxOr; stronger effect = lower value | activity change, % (tested at about 1.8 µM) | hit rate 0.95% among 340,000;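 active = maximum activity change below -70%; inconclusive = maximum activity change from -70% to -50%; inactive = maximum activity change above -50%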;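 also: thallium influx rate constant from kinetic fluorescence after stimulation buffer; % is scaled to controls: 0 for no effect and ±100 for the full control effect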
#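 FluxOr-based Tl+ influx in U2OS cells transduced with KCNH2 3.1 virus; rate constants normalized to DMSO controls.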
# GLP1R cytotox: qHTS of GLP-1 Receptor Inverse Agonists: Cytotox Screen | AID 624418, 2012 | hit rate 0.13% among 410,000 | HEK293 cAMP-luciferase reporter cells, luminescence, 24 h | Potency, µM (titrated, usually from 38.3 µM), without a hit: at the highest dose activity change, negative = inhibition, most hits filed as inhibitors;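 also: loss of luciferase light is scored as toxicity; potency is read from the fitted curve at half-maximal effect; % is scaled to controls: 0 for no effect and ±100 for the full control effect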
#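 A 23 nL compound transfer followed 12 hours of cell culture at 37 deg C; exposure then lasted 24 hr. Luciferase assay detection reagent was dispensed and plates read for luminescence after a 12 min room-temperature wait.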
# GLP1R ag: qHTS of GLP-1 Receptor Agonists | Glucagon-like peptide 1 receptor (Homo sapiens), P43220 | HEK293 GLP-1R CRE-luciferase, luminescence, 4-6 h; cells express a hypersensitive GLP-1R form | Potency, µM (highest dose often 45.6 µM), for inactives: at the highest dose activation, usual class: activators | hit rate 0.007% among 380,000 | AID 624172, 2012; also: potency is read from the fitted curve at half-maximal effect; % of control where 0% means no effect
# Target sequence (P43220 whole entry, looked up): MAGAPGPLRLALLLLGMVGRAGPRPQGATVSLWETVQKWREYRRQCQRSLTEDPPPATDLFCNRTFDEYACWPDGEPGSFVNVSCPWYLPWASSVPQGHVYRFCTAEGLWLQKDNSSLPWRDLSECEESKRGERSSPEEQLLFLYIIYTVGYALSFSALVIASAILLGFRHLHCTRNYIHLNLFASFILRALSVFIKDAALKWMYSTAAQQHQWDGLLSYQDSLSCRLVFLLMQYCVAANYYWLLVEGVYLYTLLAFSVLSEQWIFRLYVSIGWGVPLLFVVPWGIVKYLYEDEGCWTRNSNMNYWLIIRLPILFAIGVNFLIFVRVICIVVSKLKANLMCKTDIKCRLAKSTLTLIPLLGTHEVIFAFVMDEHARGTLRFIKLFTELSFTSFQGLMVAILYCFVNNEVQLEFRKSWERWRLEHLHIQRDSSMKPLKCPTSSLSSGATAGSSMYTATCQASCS
# GLP-1R inv ag: qHTS of GLP-1 Receptor Inverse Agonists (Inhibition Mode); Glucagon-like peptide 1 receptor (Homo sapiens), P43220; HEK293 GLP-1R CRE-luciferase, luminescence, 24 h; GLP-1R form is constitutively active; Potency, µM (titrated, usually from 38.3 µM), inactives show at the top dose activity change, negative = inhibition, actives largely listed as inhibitors; hit rate 1.6% among 410,000; AID 624417, 2012; also: potency is read from the fitted curve at half-maximal effect; % is scaled to controls: 0 for no effect and ±100 for the full control effect; nearly all actives have a fitted effect of over 55% in size
#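 Using stably transfected HEK293 (constitutively active GLP-1R, cAMP-luciferase reporter), compounds were incubated 24 hr and luciferase measured by luminescence.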
# KCNH2 WT inh: qHTS for Inhibitors of KCHN2 3.1: Wildtype qHTS; U2OS, BacMam KCNH2, thallium flux FluxOr; stronger effect = lower value; Voltage-gated inwardly rectifying potassium channel KCNH2 (Homo sapiens), Q12809; AID 720551, 2013; hit rate 0.37% among 340,000; activity change, % at 1.84 µM;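 active = maximum activity change below -70%; inconclusive = maximum activity change between -70% and -50%; inactive = maximum activity change above -50%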; also: % is scaled to controls: 0 for no effect and ±100 for the full control effect
#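 U2OS cells were transduced with wild-type KCNH2 virus (2.03 x 10^8 / mL) for 4 h at room temperature, then cultured overnight at 37 C. Thallium flux was read with FluxOr dye. Rate constants were normalized to DMSO controls.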
# * hit, by the source's call; ? = inconclusive; . = not tested or not shown; [ ] = remark or other dose. Unless noted, calls follow the shape of the dose curve; as a rule, active = well fitted curve in the direction sought with a large enough effect; inconclusive = small, poorly fitted or top-dose-only effect, or another doubt; inactive = no such curve, though single readings can be large; an effect the other way counts as inactive or inconclusive.
SMILES,GLS inhibitor,KCNH2 3.1 block,GLP1R cytotox,GLP1R ag,GLP-1R inv ag,KCNH2 WT inh
O=C(NCc1ccccc1Br)c1ccc2nc(N3CCCCC3)sc2c1,-0.2%,.,-11.7%,.,17.1%,.
O=S(=O)(Cc1ccccc1Cl)c1ncn[nH]1,26.4%,-156.4*,5.8%,1.3%,9.7%,-129.8*
CC(=O)N/C(=C\c1cccc([N+](=O)[O-])c1)C(=O)NC1CCCCC1,8.9%,?,11.1%,0.2%,-14.9%,-6.1
CCSc1nc2ccccc2n1Cc1cccc([N+](=O)[O-])c1,-10.9%,-14.7,3.0%,20.2%,11.2µM*,-0.4
CC1(Cc2ccccc2C#N)C(=O)Nc2ccc(OC(F)(F)F)cc21 (configuration not stated),-19.6%,.,2.6%,4.8%,?,.
COc1ccc(C(=O)n2nc(-c3ccco3)nc2SC)cc1OC,2.5%,-177.0*,-8.0%,-1.7%,1.0%,-131.9*
O=C(COC(=O)c1cc([N+](=O)[O-])ccc1N1CCOCC1)NCc1ccc(Cl)cc1Cl,-3.0%,?,-24.7%,6.8%,11.2µM*,-10.9
CC(C)N(C(=O)CSc1nc2ccccc2n1Cc1ccccc1)C(C)C,-2.6%,-9.7,-5.5%,7.7%,?,-5.8
NC(CSC1(c2ccc(Cl)cc2)c2ccccc2-c2ccccc21)C(=O)O (configuration not stated),-3.0%,14.0,-8.1%,-3.7%,7.94µM*,-11.4
O=C(NCCc1csc(-c2ccc(F)cc2)n1)C(=O)Nc1ccc(Cl)cc1,-5.0%,.,-5.8%,.,-1.1%,.
COc1cc(OC)c(NC(=O)c2sc3nc4n(c(=O)c3c2C)CCCC4)cc1Cl,0.7%,.,-10.8%,.,3.4%,.
O=C(N/N=C/c1cccc2ccccc12)c1n[nH]c2c1CCCC2,4.5%,9.0,-25.4%,11.7%,1.12µM*,28.9
O[C@@H]1CN(CC2CCCCC2)[C@@H](c2ccccc2)C[C@H]1n1cc(-c2ccc(F)cc2)nn1,0.4%,-34.3,?,-0.7%,3.98µM*,2.9
Cc1ccc(NC(=O)Cn2c(=O)ccc3cc(S(=O)(=O)N4CCCC4)ccc32)cc1N(C)C,10.3%,.,-20.4%,.,-19.6%,.
O=C(O)CC1NC(=S)N(Cc2ccccc2)C1=O (configuration not stated),12.2%,7.5,?,-2.5%,7.94µM*,0.0
CCOc1ccccc1N1CCN(C(=S)NCc2ccc(Cl)cc2)CC1,12.9%,-1.0,-0.1%,21.3%,11.2µM*,-13.0
CN(C)S(=O)(=O)c1cccc(NC(=S)N/N=C/c2ccc(O)c(O)c2O)c1,7.94µM*,-0.7,-19.3%,-0.8%,5.3%,1.4
CC(=O)c1ccc2noc(-c3cccc(F)c3)c2c1,-15.6%,-82.8*,3.6%,7.7%,37.1%,6.8
NC(=O)C(c1ccc(F)cc1)c1ccc(C(=O)c2ccccc2)cc1 (configuration not stated),1.4%,-3.0,-6.8%,-1.4%,?,-2.0
CC(/C=C/c1ccco1)=N\NC(=O)CNc1cccc(C)c1,4.8%,-79.8*,-15.3%,4.8%,5.4%,-1.1
CC1CCC(C(C)C)C(OC(=O)COC(=O)c2cccn2C)C1 (configuration not stated),7.8%,-7.4,-6.4%,3.1%,10µM*,7.4
C/C(=N\NC(=O)c1cc(C)[nH]n1)c1cccs1,-5.8%,-6.1,8.5%,-2.1%,?,1.7
CCOC(=O)C1CCCN(C(=O)c2cc(-c3ccc(F)cc3)nc3ccccc23)C1 (configuration not stated),3.7%,-0.5,2.7%,22.5%,7.94µM*,9.5
CCCCCCCCCCCCCC[N+](C)(C)Cc1ccccc1,-12.5%,.,.,-1.7%,.,.
COc1ccc(-n2c3c(cc(C(=O)NNc4ccccc4C)c2=O)C(=O)CC(C)(C)C3)cc1,0.0%,-15.1,8.2%,11.2%,?,5.3
SMILES,GLS inhibitor,KCNH2 3.1 block,GLP1R cytotox,GLP1R ag,GLP-1R inv ag,KCNH2 WT inh
Cc1nn(-c2ccccc2)c2c1N(CCCC(=O)NCc1ccc(N(C)C)cc1)C(=O)CS2,16.2%,.,1.4%,.,-28.4%,.
Cc1cc(C)c(OCCN2CCOCC2)c(Cl)c1,10.3%,-15.0,22.9%,-0.8%,6.4%,-9.0
CCN(CC)CCNc1ccc(CO)c2oc3cc(Cl)ccc3c(=O)c12,-0.4%,1.5,-16.4%,-3.3%,4.47µM*,13.2
Cc1cccc(OCC(=O)NCC2(N3CCN(C)CC3)CCCCC2)c1,3.5%,.,3.7%,.,-4.0%,.
O=[N+]([O-])c1ccc(N(CC(O)CN2CCCCC2)S(=O)(=O)c2ccccc2)cc1 (configuration not stated),0.5%,-75.8*,-7.7%,13.0%,?,-43.8
O=C1CC(N(CCc2ccccc2)C(=S)Nc2cc(Cl)ccc2Cl)C(=O)N1c1c(Cl)cccc1Cl (configuration not stated),-5.6%,30.1,-7.3%,-5.8%,4.47µM*,6.0
Cc1ccc(-c2ocnc2C(=O)Nc2nc(C)cs2)cc1,-2.8%,-7.9,-7.4%,-0.7%,2.5%,-4.9
Cc1ccccc1CNC(=O)CCNS(=O)(=O)c1ccc(OC(F)(F)F)cc1,0.8%,-5.2,-17.7%,-1.2%,-0.3%,-10.6
COc1cccc(C(=O)N2c3cc(C)ccc3OCC2C(C)(C)C)c1 (configuration not stated),8.6%,4.6,-1.6%,0.7%,11.3%,17.4
CCOc1ccc(N2CC(NC(=O)Cc3ccccc3)CC2=O)cc1 (configuration not stated),5.2%,.,-0.1%,.,4.6%,.
O=S(=O)(c1cc(F)ccc1F)N1CCC2(CC1)OCCN2S(=O)(=O)c1cccs1,14.7%,14.5,-3.3%,-6.9%,?,3.9
O=C(CSCc1cnn(-c2ccccc2)c1-n1cccc1)NCc1ccccc1F,-11.9%,.,1.4%,.,12.6µM*,.
CCCCN(S(=O)(=O)c1ccccc1)S(=O)(=O)c1ccccc1,-5.4%,-4.8,-5.1%,17.9%,10µM*,-3.5
COC(=O)CCC(=O)OC1(C)C(=O)C=C2C=C(C3CC3)N(CCCOC(C)C)C=C2C1=O (configuration not stated),0.7%,-86.0*,11.4%,-5.4%,7.1%,-11.7
FC(F)(F)c1ccc(CN2C[C@@H]3C(c4ccc(C(F)(F)F)cc4)C4(c5cccnc5)CC3(C4)[C@H]2c2ccccc2)cc1 (some centres not stated),1.0%,-16.0,2.8%,-3.0%,-12.2%,-1.9
CCOC(=O)C1(Cc2ccccc2C)CCCN(C(=O)CCC(=O)OC)C1 (configuration not stated),-1.3%,0.7,4.0%,-0.7%,4.7%,8.8
O=C(NCc1cccc(C(F)(F)F)c1)C1CC(c2ccccc2[N+](=O)[O-])=NO1 (configuration not stated),-5.8%,-7.2,2.3%,-1.1%,?,16.8
